Bioassay records as filed in PubChem.
Wee1 stabilizer = Wee1 degradation inhibitors, primary screen, cell-based, HeLa, Wee1K328M-luciferase, luminescence; Wee1-like protein kinase (Homo sapiens), P30291; HeLa Luc-Wee1K328M stability; 100% = proteasome inhibitor MG132 effect; reporter increase, % at 5 µM; 1.2% of 220,000 active;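 active means activation above the mean of all tested compounds plus 3 SD, set per screening run, cut at about 8.8% in these data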;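 further: cells exposed to compound for 20 h before luminescence read; 0% = DMSO alone and 100% = MG132 at 30 µM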
DAX1 inh-1 = DAX1 (NR0B1) inhibitors on StAR promoter, primary screen, cell-based, luminescence, SF-1 (NR5A1), full-length DAX-1. AID 652010, 2013. inhibition, % at 6.8 µM. HEK293T StAR-luciferase reporter, SF-1/DAX-1 repression relief. 1.1% of 370,000 active;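 active means inhibition above the mean over all tested compounds plus 3 SD, cut at about 3.6% in these data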;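 further: 0% = DAX-1 cells with DMSO and 100% = cells lacking DAX-1 with DMSO; higher inhibition means more luminescence from relief of DAX-1 repression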
DAX1 inh-2 = DAX1 (NR0B1) inhibitors, primary screen, cell-based, HEK293, Gal4-DAX1, luciferase luminescence | Nuclear receptor subfamily 0 group B member 1 (Homo sapiens), P51843 | HEK293 Gal4-DAX1 luciferase reporter | inhibition, % at 6.75 µM | 0.99% of 340,000 active;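 active means inhibition above the mean over all tested compounds plus 3 SD, cut at about 4.2% in these data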;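 further: 0% = DAX1-transfected cells with DMSO and 100% = empty-vector control cells with DMSO; inhibition shows as a rise in luminescence from relieved DAX1 repression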
Target sequence (P51843 207-470 limits assumed): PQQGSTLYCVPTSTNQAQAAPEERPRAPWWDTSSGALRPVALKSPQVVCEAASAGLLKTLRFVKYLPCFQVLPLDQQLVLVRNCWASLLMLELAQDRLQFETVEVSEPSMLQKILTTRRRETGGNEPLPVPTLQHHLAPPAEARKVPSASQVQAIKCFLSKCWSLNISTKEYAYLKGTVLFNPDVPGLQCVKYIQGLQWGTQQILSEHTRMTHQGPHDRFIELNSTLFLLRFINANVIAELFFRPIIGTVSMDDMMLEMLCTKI
ssDAF-12 act = S. stercoralis DAF-12 nuclear receptor activators, primary screen, cell-based, luminescence, HEK293, GRIP1 co-expression, lit1-tk-luc | activation, % at 6.8 µM | 1% of 370,000 active | HEK293 ssDAF-12/GRIP1 lit1-tk-luc reporter; % of 3 µM dafachronic acid response | Nuclear hormone receptor DAF-12 (Strongyloides stercoralis);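 active means activation above the mean over all tested compounds plus 3 SD, cut at about 0.9% in these data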;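 further: 0% = DMSO-only wells and 100% = 3 µM delta7-dafachronic acid wells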
hcDAF12 agonist = H. contortus DAF-12 nuclear receptor activators, primary screen, cell-based, luminescence, HEK293, lit1-tk-luc reporter | 1.4% of 370,000 active | activation, % at 6.8 µM | HEK293 hcDAF-12 lit1-tk-luc reporter; 0% DMSO, 100% Δ7-dafachronic acid | AID 652067, 2013;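 active means activation above the mean of all tested compounds plus 3 SD, cut at about 5.5% in these data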;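 further: 100% = response to 3 µM Δ7-dafachronic acid high control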
hgDAF-12 ag = H. glycines DAF-12 receptor agonists, primary screen, cell-based, luminescence, HEK293, GAL4 fusion, UAS-luciferase; HEK293 GAL4-hgDAF12 UAS-luciferase reporter, agonist luminescence; normalized to butyrate control; Nuclear hormone receptor DAF-12 (Heterodera glycines), GAL4 fusion; 1.8% of 370,000 active; AID 687014, 2013; activation, % at 6.8 µM;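 active means activation above a cutoff set at the mean of all screened compounds plus 3 SD, cut at about 10% in these data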;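 further: 0% = DMSO wells and 100% = sodium butyrate wells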
* = called active by the depositor; x = not tested or not shown. An excerpt weighted towards active compounds, which were near 4.6% of everything screened.

SMILES | Wee1 stabilizer | DAX1 inh-1 | DAX1 inh-2 | ssDAF-12 act | hcDAF12 agonist | hgDAF-12 ag
CC(=O)c1ccc(Nc2cc(C)nc3c(C)cc(C)cc23)cc1 | 11* | -1 | -2 | -1 | 1 | 1
COC(=O)[C@H](CC(C)C)N1Cc2nnn(CC3CCCCC3)c2-c2ccccc2S1(=O)=O | x | 0 | x | -2 | -3 | 1
CCOC(=O)c1c(CN2CCC(C)CC2)n(C)c2cc(Br)c(OC)cc12 | -1 | 0 | 4.9* | -1 | 1 | -2
O=C(NC(=S)Nc1nc(-c2ccccc2)cs1)c1cccnc1 | -1 | 1 | -1 | 0 | 3 | 2
Cc1ccc(C(=O)Nc2ccc3cn[nH]c3c2)cc1S(=O)(=O)N1CCOCC1 | 9.7* | 1 | 0 | 0 | 5 | 6
CC(COc1ccccc1)N1CCC(CO)(CCc2ccccc2)CC1 (centres undefined) | -1 | 0 | 1 | -1 | 0 | -1
CN(C)S(=O)(=O)c1ccc(Cl)c(NC(=O)COC(=O)CCC2CCCCC2)c1 | x | -1 | 0 | -1 | 0 | -2
COc1cccc(N2CCN(C(=O)c3ccc4nc(N5CCC(C)CC5)sc4c3)CC2)c1 | 2 | 1 | x | -1 | 1 | 12*
COc1ccc(N2CC(O)=C(c3nc(-c4ccc(Cl)cc4)cs3)C2=N)cc1 | 0 | 1 | 0 | 0 | 1 | 12*
COCCc1ccc(OC2(C)CCN(Cc3cccc(OCOC)c3)C2)cc1 (centres undefined) | x | 0 | x | -1 | -2 | 4
C=Cn1cc(CNC[C@H]2O[C@@H](n3ccc(N)nc3=O)[C@H](O)[C@@H]2O)c(C)n1 | x | 1 | 1 | -1 | 0 | 1
O=C(COc1ccc(Cl)cc1Cl)OCC(=O)N1CCCc2ccccc21 | 5 | 1 | 9.8* | 1 | 5 | 4
c1ccc(CNc2nc(-c3cccnc3)cs2)cc1 | 5 | 0 | 1 | -1 | 0 | 11*
CC1(C)CC(=O)C(C2C3=C(CC(C)(C)CC3=O)Oc3c(Br)cc(Br)cc32)=C(O)C1 (centres undefined) | x | 1 | 1 | 1 | 3 | 11*
CC(=O)Nc1ccc2nc(NC(=O)c3ccc([N+](=O)[O-])o3)sc2c1 | x | -1 | -2 | -1 | 0 | 1
CCCNC(=O)Nc1nc2ccccc2s1 | 9.2* | 3 | 4.4* | 0 | 3 | 12*
CN(C)CCNC(=O)c1sc2cccc(F)c2c1Cl | -2 | 2 | 2 | -1 | 2 | 8
O=C(O)c1[nH]c2ccccc2c1C(c1ccccc1)c1c(C(=O)O)[nH]c2ccccc12 | x | 1 | 0 | -1 | 3 | 4
Cc1onc(-c2ccccc2)c1C(=O)N1CCC(C)(C(=O)O)C1 (centres undefined) | x | 0 | x | -1 | -1 | -1
Cc1cc(C)cc(NC(=O)COC(=O)c2n[nH]c3ccccc23)c1 | 0 | 0 | 1 | -1 | 1 | 12*
CCCN1C=CC(=C/C=C(\C#N)C(=O)OCC)C=C1 | 12* | x | x | x | x | x
CC(C)NC(=O)c1cc2c(s1)CCCC2 | 8.9* | -1 | -1 | -1 | 2 | 1
O=C(CNc1cccc2ccccc12)N/N=C/c1ccc(C(=O)O)cc1 | 1 | 0 | -1 | 1.0* | 5 | 0
COCCn1c(=NC(=O)c2ccc(S(=O)(=O)N3CCCc4ccccc43)cc2)sc2cc(S(C)(=O)=O)ccc21 | 0 | 0 | 4.7* | -1 | 0 | 2
CCOC(=O)N1CCN(S(=O)(=O)c2ccc(C(=O)N(CCCN(C)C)c3nc4ccc(OC)cc4s3)cc2)CC1 | x | 3.6* | -1 | 0 | 2 | -1
SMILES | Wee1 stabilizer | DAX1 inh-1 | DAX1 inh-2 | ssDAF-12 act | hcDAF12 agonist | hgDAF-12 ag
COc1ccc(-c2csc(-c3ccc(O)cc3)n2)cc1 | 4 | -2 | -3 | 0 | 2 | 13*
COc1ccc(C(N)=S)cc1 | -1 | 0 | 4.3* | -1 | -2 | -1
CC(C)CN(C(=O)COC(=O)CCc1nc2ccccc2s1)c1c(N)n(Cc2ccccc2)c(=O)[nH]c1=O | x | 3.7* | 1 | -1 | 2 | 1
CCOC(=O)C1CCCN(CC(=O)Nc2cc(C)cc(C)c2)C1 (centres undefined) | -2 | 1 | 0 | -1 | 0 | 1
COc1ccc(-n2cc(CNCCCn3ccnc3)c(-c3cccc(F)c3)n2)cc1 | 5 | 0 | 5.4* | -2 | -1 | -2
O=S(=O)(NC1=NCCCCC1)c1cc(F)ccc1F | x | 0 | 4.5* | -1 | -1 | 1
O=C(CCc1ccccc1)N[C@H]1[C@@H](OC(=O)c2cnccn2)CCC[C@@]12C(=O)N(Cc1ccccc1)c1ccccc12 | x | -1 | x | -2 | 4 | 2
Cc1cn([C@H]2C[C@H](O)[C@@H](CNCc3cc(Cl)ccc3OCc3ccc(Cl)cc3)O2)c(=O)[nH]c1=O | x | 0 | 0 | -1 | 0 | -1
CCOC(=O)[C@@]12CN(C(=O)OC(C)(C)C)CC=C1N(Cc1ccc(OC)cc1)C(=O)[C@H]2CC(=O)N1CCCCC1 | x | 0 | x | -1 | -3 | -3
CCC1(c2ccccc2)SC(N)=NC1=O (centres undefined) | x | 0 | 6.6* | -1 | 0 | 2
Cc1cc(C)n(CC(=O)N/N=C/c2ccco2)n1 | 9.2* | 1 | 2 | -1 | -2 | -3
O=C(NC(=S)NCc1ccc(-c2nc3ccccc3s2)cc1)c1ccco1 | 6 | 0 | 0 | -2 | -2 | -1
O=C(NCCC(=O)N1CCN(c2ccccc2F)CC1)c1ccco1 | x | 3.7* | 0 | -1 | 1 | 1
Cc1nc(NC(=O)C(C)(C)C)sc1C(=O)Cn1cc(CCCC#N)nn1 | x | 1 | x | 0 | -1 | 1
COC(=O)CC1C(=O)NCCN1C(=S)Nc1ccc(F)cc1 (centres undefined) | 0 | 0 | 5.2* | -1 | 1 | 2
CS(=O)(=O)N[C@@H]1C[C@@H]2O[C@H](CO)CC[C@@H]2O[C@@H]1CCc1ccc(/C=C/c2ccccc2)cc1 | x | -3 | x | -1 | -4 | -6
Cn1ncc2c(NNC(=O)c3ccccc3Cl)ncnc21 | 9.3* | 0 | 0 | -1 | 5 | -2
Cn1c(=NC(=O)CS(=O)(=O)c2ccccc2)sc2ccccc21 | x | 1 | 1 | 1 | 3 | 1
